Consider 13 molecules from ChEMBL document CHEMBL2218924, “A broad activity screen in support of a chemogenomic map for kinase signalling research and drug discovery” (Biochem J, 2013).

What is called residual activity is the signal under treatment as a percentage of the control signal.

Assay [1] deals with T1, Casein kinase II (Homo sapiens) (UniProt P67870+P68400+P19784). The following applies: at 1 µM.
The target in assay [2] is T1, Casein kinase II (Homo sapiens). The following applies: at 10 µM.
Assay [3] concerns the target Casein kinase II subunit alpha' (Homo sapiens) (UniProt P19784). Conditions: at 10 µM.
Assay [4] addresses Dual specificity protein kinase CLK3 (Homo sapiens) (UniProt P49761). The following applies: at 1 µM.
Assay [5] shares this target. The following applies: at 10 µM.
Assay [6] deals with Calcium/calmodulin-dependent protein kinase type 1 (Homo sapiens) (UniProt Q14012). The following applies: at 1 µM.
The target is the same in assay [7]. Conditions: at 10 µM.
Assay [8] deals with Calcium/calmodulin-dependent protein kinase type II subunit beta (Homo sapiens) (UniProt Q13554). Conditions: at 10 µM.
Assay [9] has as its target Calcium/calmodulin-dependent protein kinase type II subunit gamma (Homo sapiens) (UniProt Q13555). The following applies: at 1 µM.
Assay [10] has the same target. The following applies: at 10 µM.
Assay [11] has as its target Calcium/calmodulin-dependent protein kinase type II subunit delta (Homo sapiens) (UniProt Q13557). Conditions: at 1 µM.
For assay [12] the target is unchanged. Conditions: at 10 µM.
Assay [13] concerns the target T2, Calcium/calmodulin-dependent protein kinase type IV (Homo sapiens) (UniProt Q16566).
T2 sequence (whole entry): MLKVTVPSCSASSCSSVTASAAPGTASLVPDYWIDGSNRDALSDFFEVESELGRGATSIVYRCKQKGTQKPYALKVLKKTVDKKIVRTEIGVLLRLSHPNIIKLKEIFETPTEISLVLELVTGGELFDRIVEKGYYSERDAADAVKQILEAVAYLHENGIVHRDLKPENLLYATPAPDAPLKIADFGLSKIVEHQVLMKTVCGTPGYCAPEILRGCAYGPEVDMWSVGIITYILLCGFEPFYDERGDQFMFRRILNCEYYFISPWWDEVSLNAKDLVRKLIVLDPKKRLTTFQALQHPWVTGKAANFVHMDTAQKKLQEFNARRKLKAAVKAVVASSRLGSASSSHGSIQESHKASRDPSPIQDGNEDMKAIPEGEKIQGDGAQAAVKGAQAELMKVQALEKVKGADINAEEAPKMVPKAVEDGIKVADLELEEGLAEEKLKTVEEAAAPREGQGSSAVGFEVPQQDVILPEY
The following applies: at 1 µM.

Assay [14] has as its target T2, Calcium/calmodulin-dependent protein kinase type IV (Homo sapiens). The following applies: at 10 µM.
The target in assay [15] is Casein kinase II subunit alpha' (Homo sapiens) (UniProt P19784). The following applies: at 1 µM.
For assay [16], the target named is Dual specificity protein kinase CLK2 (Homo sapiens) (UniProt P49760). Conditions: at 1 µM.
For assay [17] the target is unchanged. Conditions: at 10 µM.
The target in assay [18] is Calcium/calmodulin-dependent protein kinase type II subunit beta (Homo sapiens) (UniProt Q13554). Conditions: at 1 µM.
For assay [19], the target named is Tyrosine-protein kinase CSK (Homo sapiens) (UniProt P41240). The following applies: at 1 µM.
The target is the same in assay [20]. Conditions: at 10 µM.

Dual specificity protein kinase CLK2 (Homo sapiens), sequence (P49760 whole entry, looked up): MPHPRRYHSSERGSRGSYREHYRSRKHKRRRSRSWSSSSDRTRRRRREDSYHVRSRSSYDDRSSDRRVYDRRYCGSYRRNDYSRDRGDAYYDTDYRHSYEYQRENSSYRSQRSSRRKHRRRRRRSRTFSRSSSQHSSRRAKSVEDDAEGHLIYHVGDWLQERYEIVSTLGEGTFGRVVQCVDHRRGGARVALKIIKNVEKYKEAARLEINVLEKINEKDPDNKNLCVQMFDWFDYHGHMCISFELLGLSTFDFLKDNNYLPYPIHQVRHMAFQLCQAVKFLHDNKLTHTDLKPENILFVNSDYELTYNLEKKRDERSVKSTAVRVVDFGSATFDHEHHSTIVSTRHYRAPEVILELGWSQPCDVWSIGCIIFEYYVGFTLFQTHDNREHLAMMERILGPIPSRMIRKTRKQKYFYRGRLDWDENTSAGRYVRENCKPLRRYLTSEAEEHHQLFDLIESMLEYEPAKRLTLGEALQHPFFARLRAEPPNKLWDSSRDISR
Tyrosine-protein kinase CSK (Homo sapiens), sequence (P41240 2-450 limits assumed): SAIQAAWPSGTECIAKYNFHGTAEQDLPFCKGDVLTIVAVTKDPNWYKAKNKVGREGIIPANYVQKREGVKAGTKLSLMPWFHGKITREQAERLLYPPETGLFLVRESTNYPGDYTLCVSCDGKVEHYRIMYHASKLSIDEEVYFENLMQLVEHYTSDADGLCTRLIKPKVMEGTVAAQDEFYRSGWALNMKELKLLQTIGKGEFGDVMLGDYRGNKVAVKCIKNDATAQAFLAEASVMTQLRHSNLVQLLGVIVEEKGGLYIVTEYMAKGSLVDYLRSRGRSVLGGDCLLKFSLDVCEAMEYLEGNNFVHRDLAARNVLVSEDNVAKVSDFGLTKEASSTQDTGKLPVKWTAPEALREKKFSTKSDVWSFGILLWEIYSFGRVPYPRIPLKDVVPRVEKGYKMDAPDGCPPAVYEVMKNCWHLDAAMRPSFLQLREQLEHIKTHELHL
Calcium/calmodulin-dependent protein kinase type II subunit delta (Homo sapiens), sequence (Q13557 whole entry): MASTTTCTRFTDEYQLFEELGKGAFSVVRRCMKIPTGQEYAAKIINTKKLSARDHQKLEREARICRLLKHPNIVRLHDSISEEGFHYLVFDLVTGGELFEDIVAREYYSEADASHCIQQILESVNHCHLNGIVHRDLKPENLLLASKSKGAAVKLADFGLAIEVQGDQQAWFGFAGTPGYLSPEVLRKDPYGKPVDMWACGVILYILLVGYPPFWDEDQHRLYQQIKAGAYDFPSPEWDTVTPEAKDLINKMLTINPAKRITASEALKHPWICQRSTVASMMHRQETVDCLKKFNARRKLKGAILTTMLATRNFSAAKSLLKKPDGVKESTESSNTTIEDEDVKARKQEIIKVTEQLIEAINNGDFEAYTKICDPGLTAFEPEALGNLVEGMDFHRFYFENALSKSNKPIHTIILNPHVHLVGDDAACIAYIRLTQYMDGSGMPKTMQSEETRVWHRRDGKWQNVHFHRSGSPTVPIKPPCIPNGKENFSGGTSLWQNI
Dual specificity protein kinase CLK3 (Homo sapiens), sequence (P49761 whole entry, looked up): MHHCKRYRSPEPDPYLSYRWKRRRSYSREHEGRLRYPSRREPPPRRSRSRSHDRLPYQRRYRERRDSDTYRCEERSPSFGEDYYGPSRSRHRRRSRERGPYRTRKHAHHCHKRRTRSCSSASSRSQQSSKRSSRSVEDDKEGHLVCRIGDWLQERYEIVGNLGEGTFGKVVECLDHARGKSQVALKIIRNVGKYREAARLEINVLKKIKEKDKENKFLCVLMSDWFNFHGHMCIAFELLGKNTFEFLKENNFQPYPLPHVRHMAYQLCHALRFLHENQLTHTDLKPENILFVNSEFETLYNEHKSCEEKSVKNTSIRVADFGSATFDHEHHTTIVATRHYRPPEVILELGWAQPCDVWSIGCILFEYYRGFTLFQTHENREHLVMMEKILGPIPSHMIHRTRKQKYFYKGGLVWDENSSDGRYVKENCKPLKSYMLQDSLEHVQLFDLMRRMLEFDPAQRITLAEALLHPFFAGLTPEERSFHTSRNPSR
Calcium/calmodulin-dependent protein kinase type 1 (Homo sapiens), sequence (Q14012 whole entry, looked up): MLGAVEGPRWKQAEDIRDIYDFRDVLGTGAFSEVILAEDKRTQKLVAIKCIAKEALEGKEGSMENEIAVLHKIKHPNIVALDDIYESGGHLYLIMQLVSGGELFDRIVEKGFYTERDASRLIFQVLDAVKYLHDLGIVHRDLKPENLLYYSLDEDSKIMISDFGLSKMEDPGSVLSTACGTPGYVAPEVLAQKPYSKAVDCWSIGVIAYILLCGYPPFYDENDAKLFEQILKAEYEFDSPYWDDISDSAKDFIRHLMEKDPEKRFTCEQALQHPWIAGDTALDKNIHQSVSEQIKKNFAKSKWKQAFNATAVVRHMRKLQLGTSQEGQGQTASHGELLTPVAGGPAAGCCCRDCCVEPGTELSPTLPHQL
Casein kinase II subunit alpha' (Homo sapiens), sequence (P19784 whole entry, looked up): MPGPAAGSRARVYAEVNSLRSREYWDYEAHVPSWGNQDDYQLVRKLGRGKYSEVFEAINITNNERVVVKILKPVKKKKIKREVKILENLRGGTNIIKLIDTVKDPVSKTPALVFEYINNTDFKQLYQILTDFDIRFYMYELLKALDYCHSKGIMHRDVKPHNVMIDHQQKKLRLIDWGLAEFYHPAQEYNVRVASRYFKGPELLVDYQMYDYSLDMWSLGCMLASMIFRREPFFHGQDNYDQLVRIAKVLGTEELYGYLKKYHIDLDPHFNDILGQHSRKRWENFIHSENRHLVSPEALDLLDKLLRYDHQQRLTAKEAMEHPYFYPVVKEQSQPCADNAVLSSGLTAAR
T1 sequence (P19784 whole entry, looked up): as above
T1 sequence (P67870 whole entry, looked up): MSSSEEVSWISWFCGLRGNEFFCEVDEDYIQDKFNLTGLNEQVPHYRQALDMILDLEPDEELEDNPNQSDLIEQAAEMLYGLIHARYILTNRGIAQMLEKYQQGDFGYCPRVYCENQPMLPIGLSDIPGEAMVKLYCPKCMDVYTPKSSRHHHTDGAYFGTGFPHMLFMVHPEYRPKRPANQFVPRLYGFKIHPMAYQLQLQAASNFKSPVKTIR
T1 sequence (P68400 whole entry, looked up): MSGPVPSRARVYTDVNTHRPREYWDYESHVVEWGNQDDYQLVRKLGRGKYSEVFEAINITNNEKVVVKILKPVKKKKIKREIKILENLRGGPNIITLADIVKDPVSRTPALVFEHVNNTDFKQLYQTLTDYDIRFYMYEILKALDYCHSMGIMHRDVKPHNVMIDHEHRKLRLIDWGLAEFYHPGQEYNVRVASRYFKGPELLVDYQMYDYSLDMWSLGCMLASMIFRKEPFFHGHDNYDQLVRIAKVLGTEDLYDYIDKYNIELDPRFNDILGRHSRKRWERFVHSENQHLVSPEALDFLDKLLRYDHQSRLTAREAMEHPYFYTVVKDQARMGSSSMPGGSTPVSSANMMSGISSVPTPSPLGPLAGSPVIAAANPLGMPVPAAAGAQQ
Calcium/calmodulin-dependent protein kinase type II subunit beta (Homo sapiens), sequence (Q13554 whole entry): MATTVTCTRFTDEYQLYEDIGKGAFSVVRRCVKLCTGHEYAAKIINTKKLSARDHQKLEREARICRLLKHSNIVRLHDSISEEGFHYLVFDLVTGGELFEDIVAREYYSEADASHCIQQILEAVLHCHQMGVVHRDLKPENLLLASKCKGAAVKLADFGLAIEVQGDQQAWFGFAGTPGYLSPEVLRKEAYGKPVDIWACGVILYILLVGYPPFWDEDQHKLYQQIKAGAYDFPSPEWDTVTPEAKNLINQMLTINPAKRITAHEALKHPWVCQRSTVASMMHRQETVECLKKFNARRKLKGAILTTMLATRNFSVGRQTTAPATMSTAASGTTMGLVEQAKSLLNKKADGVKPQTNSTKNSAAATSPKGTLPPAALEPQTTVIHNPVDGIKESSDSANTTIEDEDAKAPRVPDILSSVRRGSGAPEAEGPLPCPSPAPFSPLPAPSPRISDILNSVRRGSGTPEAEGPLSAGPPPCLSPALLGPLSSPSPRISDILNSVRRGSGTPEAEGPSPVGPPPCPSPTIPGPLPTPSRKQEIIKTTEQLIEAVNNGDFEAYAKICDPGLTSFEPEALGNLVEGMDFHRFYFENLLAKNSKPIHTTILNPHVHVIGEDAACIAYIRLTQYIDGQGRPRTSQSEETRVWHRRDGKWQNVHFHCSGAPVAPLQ
Calcium/calmodulin-dependent protein kinase type II subunit gamma (Homo sapiens), sequence (Q13555 whole entry): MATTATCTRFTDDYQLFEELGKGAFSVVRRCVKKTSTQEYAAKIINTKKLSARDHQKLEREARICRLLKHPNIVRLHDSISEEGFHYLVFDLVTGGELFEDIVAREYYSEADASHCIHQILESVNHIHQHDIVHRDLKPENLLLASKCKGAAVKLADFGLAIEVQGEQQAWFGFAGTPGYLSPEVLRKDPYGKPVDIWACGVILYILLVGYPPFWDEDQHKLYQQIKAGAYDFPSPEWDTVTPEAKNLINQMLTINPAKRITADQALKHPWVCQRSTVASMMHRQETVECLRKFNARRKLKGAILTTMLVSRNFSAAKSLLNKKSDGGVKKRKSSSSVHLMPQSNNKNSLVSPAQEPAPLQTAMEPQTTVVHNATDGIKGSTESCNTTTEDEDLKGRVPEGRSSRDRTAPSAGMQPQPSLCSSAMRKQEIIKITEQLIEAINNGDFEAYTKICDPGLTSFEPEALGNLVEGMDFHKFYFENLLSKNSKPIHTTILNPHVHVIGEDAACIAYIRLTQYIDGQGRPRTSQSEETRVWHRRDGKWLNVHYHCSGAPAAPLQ

Consider `Nc1ncnc2c1cnn2-c1ccccc1`, for which the residual activity in assay [1] is 87%; in [2] it was 36%; in assay [3], 58%; in assay [4], 87%; in assay [5], 99%; in assay [6], 99%. Also, the residual activity in [7] worked out at 69%; in assay [8], 35%; in assay [9], 91%; in assay [10] it was 51%; in [11] it was 98%; in assay [12], 63%. Moreover, the figures for the residual activity in assay [13] and in [14] were 125% and 92%, respectively.
As to `CCOC(=O)c1c(C)[nH]c(/C=C2\C(=O)Nc3ccccc32)c1C`, the residual activity in assay [1] came to 77%; in assay [2] it was 118%; in [15], 131%; in assay [3], 89%; in assay [16], 95%; in [17] it was 95%. Further, the residual activity in assay [4] amounted to 82%; in [5], 73%; in [7] it was 77%; in assay [18] it was 98%; in assay [8], 93%; in assay [9] it was 77%. Also, the figures for the residual activity in assay [10], in assay [11] and in assay [12] were 48%, 79% and 59%, respectively.
Regarding `COc1cc2c(cc1OC)-c1n[nH]c(Nc3cccc(F)c3)c1C2`, the residual activity in assay [1] stood at 82%; in [2], 106%; in assay [16], 108%; in [17], 68%; in assay [4] it was 59%; in assay [5], 48%. Further, the residual activity in [19] worked out at 80%; in assay [20] it was 29%; in assay [8], 56%; in [9] it was 99%; in assay [10] it was 60%.
On to `CC(C)c1nn(-c2c(Cl)cccc2Cl)c2nc(Cc3ccc(OCCO)cc3)[nH]c(=O)c12`, for which the residual activity in [1] stood at 100%; in assay [2] it was 96%; in assay [15], 108%; in assay [3] it was 94%; in assay [16], 38%; in assay [17], 48%. In addition, the residual activity was 77% in [4]; 59% in [5]; 123% in assay [19]; 106% in [20]; 90% in assay [6]; 91% in assay [7]. The residual activity in assay [18] is 91%; in assay [8] it was 59%; in assay [9], 95%; in [10] it was 60%; in assay [11], 94%; in assay [12], 67%. For the same molecule, the residual activity in [14] is 82%.
Turning to `CCCCc1c(-c2ccc(O)cc2)[nH]c2nccnc12`, the residual activity in [1] was 99%; in assay [2], 92%; in [3] it was 87%; in [16], 64%; in [17] it was 47%; in assay [4], 83%. For the same molecule, the residual activity in assay [5] is 52%; in [7], 71%; in [18], 77%; in [8], 51%; in [11] it was 62%; in assay [12] it was 22%.
Consider `N#C/C(=C1/Nc2ccccc2S1)c1ccnc(NCCc2cccnc2)n1`, for which the residual activity in [1] worked out at 58%; in assay [2], 15%; in assay [15], 41%; in assay [3] it was 15%; in assay [16] it was 29%; in assay [17] it was 13%. Further, the residual activity in [4] was 39%; in [5], 6%; in assay [8], 25%; in assay [9] it was 80%; in [10], 21%; in assay [11], 83%. Moreover, the residual activity was determined as 24% in assay [12], 88% in [13] and 34% in assay [14].
As for `CC(C)(C)c1nc2c3ccc(F)cc3c3c(=O)[nH]ccc3c2[nH]1`, the residual activity in assay [1] was found to be 56%; in assay [2], 63%; in [15], 100%; in assay [3] it was 34%; in assay [16], 34%; in assay [17] it was 50%. Moreover, the residual activity in assay [4] was found to be 68%; in assay [5], 13%; in assay [6], 60%; in assay [7] it was 9%; in assay [8] it was 33%; in [9], 21%. The residual activity in assay [10] came out at 3%; in assay [11], 24%; in assay [12], 11%; in [13], 1%; in [14], 0%.
`Nc1n[nH]c2nc3ccccc3nc12`: the residual activity in assay [1] turned out to be 85%; in [2], 62%; in [16], 84%; in [17], 52%; in assay [4], 88%; in assay [5], 71%. Further, the residual activity was found to be 87% in [6]; 68% in assay [7]; 75% in assay [18]; 16% in assay [8]; 86% in assay [9]; 28% in assay [10]. For the same molecule, the residual activity in assay [11] was determined as 86%; in assay [12], 36%; in assay [13], 121%; in [14] it was 87%.
Consider `CSc1nc(-c2ccc(F)cc2)c(-c2ccnc(NC(C)c3ccccc3)c2)[nH]1` (stereo unspecified), for which the residual activity in assay [1] turned out to be 99%; in assay [2] it was 99%; in assay [17], 89%; in [4], 84%; in assay [5], 86%; in assay [19], 102%. Also, the residual activity in assay [20] turned out to be 84%; in assay [7], 87%; in assay [8], 75%; in assay [9], 98%; in assay [10], 83%; in assay [11], 102%. Also, the results for the residual activity in assay [12] and in [14] were 83% and 92%, respectively.
Consider `NC(=O)Nc1sc(-c2ccc(F)cc2)cc1C(N)=O`, for which the residual activity in assay [1] is 68%; in assay [2] it was 34%; in assay [15] it was 78%; in assay [3] it was 18%; in assay [16] it was 105%; in [17], 46%. The residual activity in assay [19] is 92%; in assay [20] it was 56%; in [6] it was 74%; in assay [7], 18%; in [18] it was 86%; in [8] it was 40%. The residual activity was 82% in assay [9]; 32% in assay [10]; 83% in [11]; 31% in assay [12]; 72% in assay [14].
As for `O=C1NC(=O)c2c1c1c3ccccc3[nH]c1n1cncc21`, the residual activity was 60% in assay [1]; 21% in [2]; 81% in assay [15]; 21% in assay [3]; 51% in assay [16]; 46% in [17]. Also, the residual activity in assay [4] stood at 70%; in assay [5] it was 53%; in assay [19], 97%; in assay [20], 58%; in [6] it was 61%; in assay [7], 36%. Further, the residual activity in assay [18] was 22%; in [8] it was 14%; in assay [9] it was 15%; in [10], 7%; in assay [11] it was 12%; in assay [12], 6%. Moreover, the residual activity in assay [13] is 61%; in assay [14], 62%.
`Nc1nc(Nc2ccc(S(N)(=O)=O)cc2)nn1C(=O)c1c(F)cccc1F`: the residual activity in [1] amounted to 111%; in [2], 97%; in assay [15], 104%; in assay [3] it was 99%; in assay [16] it was 40%; in assay [17], 9%. The residual activity in [4] was found to be 20%; in assay [5], 0%; in [19], 99%; in assay [20] it was 100%; in assay [7] it was 60%; in assay [8], 43%. The residual activity was 73% in assay [9]; 19% in assay [10]; 75% in assay [11]; 31% in assay [12]; 64% in assay [14].
With `O=C1C(Cl)=C(N2C(=O)CCC2=O)C(=O)c2ccccc21`, the residual activity in assay [1] was determined as 99%; in [2], 100%; in [15], 100%; in [3] it was 98%; in assay [16] it was 102%; in assay [17], 80%. Further, the residual activity in [4] came out at 89%; in [5], 79%; in assay [7], 78%; in assay [18] it was 90%; in assay [8] it was 86%; in [11], 97%. The residual activity in [12] is 99%; in assay [14], 10%.
